Bioassay records deposited in PubChem BioAssay by National Center for Advancing Translational Sciences (NCATS).
This is a sample that favours compounds with a hit; in the whole collection about 3.8% have one here.
HT1080NT lethal: kills 2HG-producing HT-1080-NT fibrosarcoma cells. Potency, µM (top dose mostly 46.1 µM), for inactives: at the top dose activity, negative = less viability, hits mostly cytotoxic. HT-1080-NT fibrosarcoma viability, CellTiter-Glo ATP luminescence, 48 h. actives 1.6% (n = 360,000). AID 686970;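 note: NT is the 2HG producing partner of a matched IDH1 knockdown line; 0% = DMSO-treated cells and -100% = media-only wells without cells; nearly all actives have a fitted effect of over 55% in size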
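Fibrosarcoma NT cells, 750 per well in 5% FBS RPMI, were exposed to compound for 48 hours. Viability: CellTiter-Glo luminescence.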
HT1080 IDH1KD tx: kills HT-1080 cells with IDH1 knockdown; HT-1080 IDH1 knockdown viability, ATP luminescence, 48 h; Potency, µM (top dose mostly 46.1 µM), for inactives: top-dose activity, negative = toxicity, usual class: cytotoxic; actives 2% (n = 360,000); AID 686971;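 note: 0% = DMSO wells and -100% = cell-free medium wells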
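After a 2 h attachment period, IDH1KD HT-1080 cells took pin-transferred compound for 48 h at 37 °C; ATP-based luminescence after 10 min room-temperature reagent incubation reported viability.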
ATXN viability: cell viability loss in ATXN counter-screen; S2 cells (HEK-293 line with an ATXN2-luciferase reporter) viability, CellTiter-Fluor protease fluorescence, 24 h; Potency, µM (doses to about 56.7 µM), hits mostly cytotoxic; actives 0.49% (n = 400,000); AID 651635; note: nearly all actives have a fitted effect of over 40% in size
ATXN2 expr inh: reduces ATXN2 reporter expression in HEK-293 cells | HEK-293 ATXN2-luciferase reporter, luminescence, 24 h | Potency, µM (series often up to 57 µM), for the others: top-dose activity change, negative = inhibition, usual class: inhibitors | actives 0.72% (n = 360,000) | AID 1745845; note: % is set by controls: 0 for no effect and ±100 for the full control effect; nearly all actives have a fitted effect of over 55% in size
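ATXN2-luciferase reporter cells (luciferase flanked by upstream and downstream ATXN2 gene portions) were treated 24 h at 37 °C with compounds at up to 57 uM. SteadyGlo luminescence gave expression; GF-AFC fluorescence gave viability.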
HepG2 tox: counter-screen for TGF-b inhibitors: cytotoxicity in HepG2 cells. HepG2 CAGA-GFP viability, ATP luminescence, 18 h. Potency, µM (highest dose often 46.1 µM), for inactives: top-dose activity change, negative = cytotoxicity, most hits filed as cytotoxic. actives 0.76% (n = 410,000). AID 588856
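HepG2 CAGA-GFP cells (1000/well, DMEM with 1% FBS) received compound, then TGF-beta at 500 pg/mL final, and were incubated 18 hours at 37 degrees C. Viability was read by CellTiter-Glo luminescence. Media-only wells were set as complete cell-killing and DMSO as no toxicity.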
TGFb inhibitor: inhibitors of TGF-b signaling. HepG2 CAGA-GFP TGF-b/SMAD3 reporter, GFP fluorescence, 18 h; TGF-beta stimulated, 500 pg/mL final. Potency, µM (highest dose often 46.1 µM), inactives show at the top dose activity, negative = inhibition, most hits filed as inhibitors. actives 1.2% (n = 410,000). AID 588855; note: % is set by controls: 0 for no effect and ±100 for the full control effect; nearly all actives have a fitted effect of over 65% in size
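Inhibition of TGF-beta-driven CAGA-GFP reporter expression in HEPG2 cells is measured by cellular GFP fluorescence after 18 h stimulation with 500 pg/mL recombinant TGF-beta in 1% FBS medium at 37 degrees C.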
The depositor's hits bear a star; [ ] = remark or other dose. Calls come from the whole dose curve; as a rule, active = well fitted curve in the direction sought with a large enough effect; inconclusive = small, poorly fitted or top-dose-only effect, or another doubt; inactive = no such curve, though single readings can be large; an effect the other way counts as inactive or inconclusive. Potency is the fitted concentration of half-maximal effect.

`COc1ccc(CN2CSC(=S)N(Cc3ccccc3)C2)cc1` gave HT1080NT lethal -8%, HT1080 IDH1KD tx -3%, ATXN viability 7.1µM*, HepG2 tox 11µM* and TGFb inhibitor 13µM*.
N#Cc1sc(NCc2cccc(Cl)c2)nc1Cl was read as HT1080NT lethal 23µM*, HT1080 IDH1KD tx inconclusive, ATXN viability inactive, ATXN2 expr inh -3%, HepG2 tox -43% and TGFb inhibitor inconclusive.
Oc1c(CN2CCCCC2)ccc2cccnc12 was read as HT1080NT lethal 2.1µM*, HT1080 IDH1KD tx 3.3µM*, ATXN viability inconclusive, ATXN2 expr inh inconclusive, HepG2 tox -31% and TGFb inhibitor inconclusive.
`Cc1cccc(NC(=O)/C=C/c2ccc(Cl)cc2)n1` gave HT1080NT lethal -15%, HT1080 IDH1KD tx inconclusive, ATXN viability inactive, ATXN2 expr inh 49%, HepG2 tox -35% and TGFb inhibitor 0%.
For CCCCN(CCCNC(=O)CN1N=C(c2ccc(C)cc2)CCC1=O)c1ccccc1 the results were HepG2 tox -82% and TGFb inhibitor 13µM*.
`CNC(=O)c1cc(-c2cccs2)on1` gave HepG2 tox -9% and TGFb inhibitor inconclusive.
COC(=O)[C@@H]1CCCN1Cc1ccc2c(c1)CN(Cc1cc(OC)c3c(c1)OCO3)CCO2 was read as ATXN viability inactive.
Screening COc1ccccc1CNC(=O)CSc1ncc(S(=O)(=O)c2ccc(C)c(Cl)c2)c(=O)[nH]1 returned ATXN viability inactive, ATXN2 expr inh 13%, HepG2 tox -5% and TGFb inhibitor 4%.
For O=Cc1cn(CCOc2ccccc2)c2ccccc12 the results were HT1080NT lethal -2%, HT1080 IDH1KD tx -5%, ATXN viability inconclusive, HepG2 tox -62% and TGFb inhibitor inconclusive.
CC(C)n1c(NCc2cc(Cl)ccc2O)nc2ccccc21 was read as HT1080NT lethal -1%, HT1080 IDH1KD tx 0%, ATXN viability inconclusive, ATXN2 expr inh 28µM*, HepG2 tox -40% and TGFb inhibitor inconclusive.
`COc1ccc(Nc2cc(C)c3cc(NC(=O)c4cc(OC)cc(OC)c4)ccc3n2)cc1` gave ATXN2 expr inh inconclusive, HepG2 tox -30% and TGFb inhibitor inconclusive.
Screening COc1ccc(Br)c2c1-c1nc(NC(=O)c3ccc(F)cc3)sc1C2 returned ATXN viability inactive, ATXN2 expr inh -5%, HepG2 tox 7% and TGFb inhibitor 3%.
CCCN1Cc2cccc(C(=O)Nc3cccc(C(=O)OCC)c3)c2C1=O was read as ATXN viability inactive, ATXN2 expr inh 2%, HepG2 tox -5% and TGFb inhibitor -3%.
For CCN(CC)CCn1c(=N)n(CC(O)COc2cccc(C)c2)c2ccccc21 (stereo not given) the results were HT1080NT lethal inconclusive, HT1080 IDH1KD tx 21µM*, ATXN viability inconclusive, ATXN2 expr inh -31%[11.3 µM], HepG2 tox -59% and TGFb inhibitor inconclusive.
Cc1cc(-n2c(C)cc(C(=O)CN3C(=O)C(=O)N(C)C3=O)c2C)no1 was read as HT1080NT lethal 12%, HT1080 IDH1KD tx -2%, ATXN viability inactive, HepG2 tox -10% and TGFb inhibitor 16%.
